Source: PubChem BioAssay (NCI)
Compounds without any hit were thinned out: in the full panel of roughly 83,000, 20% have a hit.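 Activity criterion: percent growth below 10, measured after cells in 96-well plates were exposed to a single compound concentration for 48 hours.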 Active and inactive are the calls of the source.

What was measured:
Experiment in all cases: NCI-60 one-dose screen, 48 h (100 = growth as untreated, 0 = no growth, -100 = all killed)
Settings in all cases: 10 µM unless noted
[1] = test system: T-47D breast
[2] = test system: BT-549 breast
[3] = test system: MDA-MB-435 melanoma
[4] = test system: SW-620 colon
[5] = test system: MCF7 breast
[6] = test system: HCT-116 colon
[7] = test system: HCC-2998 colon
[8] = test system: KM12 colon

Measured: growth

CCN(CC)c1ccc(/C=N/NC(=O)CSc2nc3ccccc3c(=O)n2CCc2ccc(S(N)(=O)=O)cc2)c(O)c1
inactive: [1] 13.9% | [2] 45.2% | [3] 31.9% | [4] 27% | [5] 11.1% | [6] 10.7% | [7] 35.8% | [8] 19.1%

CCNC(=O)Oc1ccc(/C(=C(\C)c2ccccc2)c2ccc(OCCCN(C)C)cc2)cc1
inactive: [1] 45.6% | [2] 70.7% | [3] 69.6% | [4] 94.5% | [5] 27% | [6] 48.8% | [7] 67.9% | [8] 65.8%

COc1cc2oc(-c3cccc(C(=O)Nc4ccccc4)c3)cc(=O)c2c(O)c1OC
inactive: [1] 55.8% | [2] 60.1% | [3] 58.3% | [4] 94.3% | [5] 78.1% | [6] 46.3% | [7] 89.7% | [8] 57.8%

N#Cc1c(NC(=O)NCc2ccccc2)sc2c1CCCC2
active: [3] -35.3%
inactive: [1] 40% | [2] 24.1% | [4] 24% | [5] 19.5% | [6] 12.2% | [7] 22.4% | [8] 20.5%

O=C1c2c(c3c4cccc(F)c4[nH]c3c3ccc4ccccc4c23)C(=O)N1O
inactive: [1] 19.6% | [2] 52.7% | [3] 60.7% | [4] 31.2% | [5] 19.4% | [6] 16.9% | [7] 76.3% | [8] 25.4%

O=S(=O)(NCCNc1nccc(-c2c(-c3cccc(O)c3)nc3occn23)n1)c1ccc(Cl)cc1
inactive: [1] 91.7% | [2] 116% | [3] 45.4% | [4] 125% | [5] 82% | [6] 87.6% | [7] 135% | [8] 91.3%

N#C/C(=C\c1cccc(C#N)c1)c1ccccc1
inactive: [1] 78.7% | [2] 102% | [3] 100% | [4] 105% | [5] 105% | [6] 94.2% | [7] 93.1% | [8] 102%

COc1cc(NCCCCCNC(C)(C)C)c2ncccc2c1
active: [5] -54.4%
inactive: [1] 19.9% | [2] 109% | [3] 94.6% | [4] 96.7% | [6] 101% | [7] 97.5% | [8] 95.4%

c1ccc(-c2c(-c3ccccc3)[n+](Cc3ccc4ccccc4c3)c(-c3cccc4ccccc34)n2Cc2ccc3ccccc3c2)cc1
active: [1] -73.4% | [2] -63.7% | [3] -58.6% | [4] -66.1% | [5] -15% | [6] -74.4% | [7] -74.5% | [8] -77.7%

Cn1ccc2c1CC1CN(Cc3ccco3)C(=O)C1C2C(=O)O (stereo not given)
inactive: [1] 98.7% | [2] 110% | [3] 101% | [4] 98.7% | [5] 95.7% | [6] 104% | [7] 104% | [8] 101%

COc1cc(C2C3=C(COC3=O)N(CCO)c3cc4c(cc32)CCC4)cc(OC)c1OC (stereo not given)
active: [2] -9.83% | [3] -9.03% | [5] -16.2% | [6] -35.3% | [7] -32.4% | [8] -16.9%
inactive: [1] 54.1% | [4] 21.4%

NCCCCCCNc1cc(-c2cccc(OC(F)(F)F)c2)nc2ccc(N3CCCC3)cc12
active: [1] -15.4% | [3] -99.8% | [4] -86.3% | [5] -72.6% | [6] -63.3% | [7] -66.5% | [8] -82.7%
inactive: [2] 55.7%

COc1ccc(-c2nc3sccn3c2/C=C/C(=O)c2ccc3c(c2)OCO3)cc1
inactive: [1] 83.9% | [2] 81.8% | [3] 57.6% | [4] 56% | [6] 58.4% | [7] 95.5% | [8] 54.2%
active: [5] -7.62%

C=C1C(=O)O[C@H]2[C@H]1CC/C(CNC(=O)/C=C/c1cccc(OC)c1)=C\CC[C@@]1(C)O[C@@H]21
active: [1] -4.32% | [2] -12.3% | [4] -61.9% | [5] -7.47% | [6] -62.2%
inactive: [3] 16.7% | [7] 36.5% | [8] 80%

O=C(Nc1cccc(C2=NCCN2)c1)c1ccc(-c2ccc(C(=O)Nc3cccc(C4=NCCN4)c3)cc2)cc1
inactive: [1] 58.5% | [2] 93.4% | [3] 57.4% | [4] 69.2% | [5] 18.5% | [6] 72.7% | [7] 81.1% | [8] 60.4%

CC(=O)[C@@H]1CC[C@]2(CO)CC[C@]3(C)[C@H](CC[C@@H]4[C@@]5(C)CCCNC(C)(C)[C@@H]5CC[C@]43C)[C@@H]12
inactive: [1] 103% | [2] 101% | [3] 96.8% | [4] 103% | [5] 87.1% | [6] 94.3% | [7] 101% | [8] 101%

C=C(C)[C@@H]1CC[C@]2(CN)CC[C@]3(C)[C@H](CC[C@@H]4[C@@]5(C)CCCNC(C)(C)[C@@H]5CC[C@]43C)[C@@H]12
inactive: [2] 84.6%
active: [1] -10.1% | [3] -96.2% | [4] -84.5% | [5] -66.1% | [6] -95.5% | [7] -80.6% | [8] -85.4%

O=C(c1nnc(Nc2ccccc2Br)o1)c1c[nH]c2ccccc12
inactive: [1] 79.6% | [2] 103% | [3] 101% | [4] 98.7% | [5] 77.2% | [6] 88.4% | [7] 88.6% | [8] 81.7%

COc1ccc(/C=C2\Oc3cc(OCCCCCN4CCCCC4)ccc3C2=O)cc1OC
inactive: [1] 72.4% | [2] 69.4% | [3] 99.2% | [5] 70.9% | [7] 94.7% | [8] 80.4%
active: [4] -61.3% | [6] -51.2%

COc1cc2nc(-c3ccc(Cl)cc3)cc(OCCCN3CCC(O)CC3)c2cc1OC
inactive: [1] 44.3% | [2] 34.9% | [4] 51.2% | [5] 48.9% | [6] 17.9% | [7] 69.9% | [8] 37.2%
active: [3] -10.7%

C=CCN1C(=O)/C(=C/C(=O)OC)S/C1=N\NC(=O)c1cc2ccc1/C=C\c1ccc(cc1)/C=C\2
inactive: [1] 62.8% | [2] 61.7% | [3] 100% | [4] 44.5% | [5] 51.5% | [6] 54% | [7] 108% | [8] 81.6%

NC1[C@H](c2c[nH]c3ccccc23)c2c([nH]c3ccccc23)[C@H]1c1c[nH]c2ccccc12 (stereo not given in full)
inactive: [1] 94.9% | [2] 105% | [3] 100% | [4] 96.3% | [5] 90.8% | [6] 74.2% | [7] 97.3% | [8] 91%

Cc1ccc(CNc2c3ccccc3nc3cc(NC(=O)CCN4CCCC4)ccc23)cc1
active: [3] 8.86% | [4] -57.4% | [5] -22.4% | [6] -77.9% | [7] -15.8% | [8] -6.45%
inactive: [1] 16.9% | [2] 35.3%

Cc1c(C)c([N+](=O)[O-])c(C)c([N+](=O)[O-])c1C
inactive: [1] 113% | [2] 95.8% | [3] 115% | [4] 109% | [5] 97.3% | [6] 105% | [7] 112% | [8] 108%

CN[C@@H](C)C(=O)N[C@H]1CCS[C@H]2CC(C)(C)[C@@H](C(=O)N[C@H]3c4ccccc4C[C@H]3OCC#CC#CCO[C@@H]3Cc4ccccc4[C@@H]3NC(=O)[C@H]3N4C(=O)[C@@H](NC(=O)[C@H](C)NC)CCS[C@H]4CC3(C)C)N2C1=O
active: [2] -15.4%
inactive: [1] 86.1% | [3] 54.8% | [4] 105% | [5] 64.7% | [6] 99% | [7] 90.2% | [8] 110%

COC(=O)/C=C1\S/C(=N\NC(=O)c2cc3ccc2/C=C\c2ccc(cc2)/C=C\3)N(Cc2ccccc2)C1=O
active: [1] -6.25%
inactive: [2] 10.3% | [3] 91.6% | [4] 18.2% | [5] 32.7% | [6] 49.5% | [7] 79.5% | [8] 65.1%

CCCCCN1C=C/C(=C\C(=O)N2CCCc3ccccc32)c2ccccc21
inactive: [1] 68.2% | [2] 79.7% | [3] 97% | [4] 88.8% | [5] 91% | [6] 66.5% | [7] 102% | [8] 90.4%

Fc1ccc(-c2cn3c(nc4ccccc43)c(-c3ccccc3)n2)cc1
inactive: [1] 86.2% | [2] 105% | [3] 98% | [4] 95.8% | [5] 92.8% | [6] 89.1% | [7] 98.9% | [8] 92.1%

Cn1ccnc1C(=O)/C=C/c1ccc(CC(=O)Nc2ccc(Cl)cc2)cc1
active: [1] 2.07% | [4] 7.1% | [6] 7.88% | [8] 9.56%
inactive: [2] 17.6% | [3] 17.6% | [5] 25.5% | [7] 30.3%

COc1cc(/C(C)=C(\c2ccc(Cl)cc2)c2ccc(OCCN(C)C)cc2)ccc1F
inactive: [1] 61.2% | [2] 76.2% | [3] 39.6% | [4] 49.8% | [5] 31.7% | [6] 46.8% | [7] 25.1% | [8] 44%
